Test results taken from PubChem BioAssay (NCI).
Compounds without any hit were thinned out: in the full panel of roughly 83,000, 20% have a hit.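 48-hour exposure, single concentration, 96-well plates; percent growth endpoint where 0 means no net growth. Active: below 10.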 A number with no mark means an inactive call. Calls of active or inactive are those of the source.

system: SK-MEL-2 melanoma; assay: NCI-60 one-dose screen, 48 h (100 = growth as untreated, 0 = no growth, -100 = all killed); conditions: 10 µM

`COc1ccc2c(CCCCC(c3ccccc3)c3ccccc3)c3[n+](cc2c1OC)CCc1cc2c(cc1-3)OCO2` was tested, and the growth was -70.4% (active).
With `CCN1CCN(c2cc(C)nc(N(CCCNc3ccnc4cc(Cl)ccc34)Cc3ccc4c(c3)OCO4)n2)CC1` the growth was -67.9% (active).
For `Nc1c2c(c(O)c3c1=C(CO)C=N3)=NCCS2`, the growth was -54.6% (active).
`Cc1cc(N(CCNc2ccnc3cc(Cl)ccc23)Cc2ccc3c(c2)OCO3)nc(N2CCN(C)CC2)n1` was tested, and the growth was -57.5% (active).
With `C=CC(=O)N(C)[C@H]1C[C@H]2OC(C)(C1OC)n1c3ccccc3c3c4c(c5c6ccccc6n2c5c31)C(=O)NC4` (some centres undefined) the growth was -24.6% (active).
`Oc1ccc(/C=N/Nc2nnc(N/N=C/c3ccc(O)cc3O)c3ccccc23)c(O)c1` was tested, and the growth was -58% (active).
With `CCN1/C(=C/C=C/c2n(-c3ccccc3)c3ccc(-c4nc5ccccc5s4)cc3[n+]2CC)N(c2ccccc2)c2ccc(-c3nc4ccccc4s3)cc21` the growth was -23.5% (active).
In the case of `CC(=O)OCCC/C(=C\c1ccc2ccccc2c1)[N+](=O)[O-]`, the growth is reported as -68.5% (active).
`Cc1cc(N(CCNc2ccnc3cc(Cl)ccc23)Cc2ccc3c(c2)OCO3)nc(N2CCCC2)n1` was tested, and the growth was -39.9% (active).
`COC(=O)C1=C(C(=O)OC)C23C=C(C)C1C2=C(C)C1(CC1)[C@@](C)(O)C3=O` (some centres undefined) was tested, and the growth was -54.6% (active).

Point of comparison: `COc1cc2c3c(c1)nc(C)n3CCC2`, growth 100%. Against it:
- O=C(Nc1ccc(C(=O)Nc2ccc(C3=NCCCN3)cc2)cc1)Nc1ccc(C2=NCCCN2)cc1 — lower, 62.8%
- CCOC(=O)C1=C(C)N=C2Sc3cc(OC(F)(F)F)ccc3N2[C@H]1c1ccccn1 — lower, 43.6%
- C[C@@H](C[C@H](CCO)c1cc(C(F)(F)F)cc(C(F)(F)F)c1)c1ccc2ccccc2c1 — lower, 82.2%
- CN(N)c1nc2sc3c(c2c(=O)[nH]1)CCCC3 — higher, 103%
- C[N+](C)(CCOC(c1ccccc1)c1ccccc1)CC(=O)OCc1ccccc1 — higher, 105%
- CC1(/C=N/NC(N)=S)NC(=O)NC1=O (centres undefined) — higher, 105%
- [2H]C1([2H])[C@H](C)O[C@H](C)C([2H])([2H])N1c1ccc(NC(=O)c2cccc(-c3ccc(OC(F)(F)F)cc3)c2C)cn1 — lower, 56.1%
- N#Cc1cc2[nH]c3ccc(OC(F)(F)F)cc3c2oc1=O — lower, 66.5%
- COc1ccc2c(c1OC)C(=O)O[C@@H]2[C@H]1c2c(c(C#CC#Cc3ccc(F)c(F)c3)c3c(c2OC)OCO3)CCN1C — lower, 91.8%
- CCC1(/C=N/NC(N)=S)NC(=O)NC1=O (centres undefined) — higher, 109%
- CC(C)C1CCC(C)C(C2(C#N)C(N)=NC(N)=C2C#N)C1=O (centres undefined) — higher, 109%
- NC(=O)c1n[nH]n2c1nc(=O)c1c3c(sc12)CCCC3 — higher, 106%
- CCOC(=O)C1=C(C)NC(=O)NC1c1cc(=O)oc2ccc(C)cc12 (centres undefined) — lower, 95.6%
- Cc1cc2c(-c3nc4ccccn4c3Nc3cccc4ccccc34)c(O)c(O)cc2c(O)c1-c1c(C)cc2c(-c3nc4ccccn4c3Nc3cccc4ccccc34)c(O)c(O)cc2c1O — lower, 38.3%
- N#CC1(C#N)C(c2cccs2)NC(c2cccs2)C1(C#N)C#N (centres undefined) — higher, 102%
- CC1CCC(n2cnc3c(Cl)ncnc32)O1 (centres undefined) — higher, 109%
- CCc1ccc(/C=C/c2ccc(O)c3ncccc23)[n+](C)c1 — lower, 78.4%
- COc1ccc(OC)c(NC2=C(SCCc3ccccc3)C(=O)c3ccccc3C2=O)c1 — lower, 73.2%
- COC(=O)c1[nH]cnc1/N=N/N(C)CCO — higher, 108%
- O=C1CC(c2ccc(Cl)cc2)c2ncn(-c3cccc(Cl)c3)c2N1 (centres undefined) — lower, 44.8%
- COC(=O)CC[C@@H](C)[C@H]1CC[C@H]2C3CC[C@@H]4C[C@@H]5CC[C@]4(C)[C@@]3(O5)[C@H](Br)[C@@H](Br)[C@]12C (some centres undefined) — lower, 93%
- COc1cc(-c2cc(-c3ccc(Nc4ccnc5cc(Cl)ccc45)cc3)nc(N3CCOCC3)n2)cc(OC)c1OC — lower, 83.9%
- CCOC(=O)Sc1ncnc2nc[nH]c12 — lower, 27.9%
- CCCCCCCC(=O)SCC/C=C/[C@@H]1CC(=O)NCc2cccc(n2)C2=N[C@@](C)(CS2)C(=O)N[C@@H](C(C)C)C(=O)N1 — lower, 18.1%
- COc1ccc2c(CCc3ccc(Cl)cc3)c3[n+](cc2c1OC)CCc1cc2c(cc1-3)OCO2 — lower, 36.7%
- CC(=O)C(C(C)=O)C(c1ccccc1)C(C(C)=O)C(C)=O — the same, 100%
- Cc1ccc(NC(=O)NC(=O)CSc2nc3ccccc3nc2C)cc1 — lower, 68.3%
- O=C(Nc1ccc(C2=NCCCN2)cc1)c1ccc(C(=O)Nc2ccc(C3=NCCCN3)cc2)nc1 — higher, 109%
